High-throughput results: PubChem, The Scripps Research Institute Molecular Screening Center
PME-1 inh – blocks human protein phosphatase methylesterase 1 | recombinant PME-1, FP-Rh probe fluorescence polarization | inhibition, % at 5.9 µM | 320,000 compounds, 0.53% hits | AID 2130;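 active = inhibition above the campaign mean of all compounds plus 3 SD, cut at about 26% in these data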;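 also: competitive labeling of PME-1 active site by serine hydrolase directed probe; 0% = PME-1 with DMSO and 100% = wells lacking PME-1 enzyme; inhibitors block probe labeling so polarization falls and inhibition rises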
Target sequence (Q9Y570 whole entry, looked up): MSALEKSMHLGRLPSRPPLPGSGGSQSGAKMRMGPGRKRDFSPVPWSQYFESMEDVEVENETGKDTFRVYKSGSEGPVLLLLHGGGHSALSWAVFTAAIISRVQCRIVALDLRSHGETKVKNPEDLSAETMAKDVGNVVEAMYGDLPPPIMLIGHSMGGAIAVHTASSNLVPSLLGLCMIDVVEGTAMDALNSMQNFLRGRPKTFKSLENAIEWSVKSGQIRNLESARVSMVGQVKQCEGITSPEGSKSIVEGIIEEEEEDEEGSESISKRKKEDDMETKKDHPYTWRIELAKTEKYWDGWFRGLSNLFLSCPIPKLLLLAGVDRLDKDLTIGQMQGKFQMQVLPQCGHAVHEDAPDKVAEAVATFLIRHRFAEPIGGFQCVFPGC
Fam108B counter – Fam108B inhibition, counter-screen for RBBP9 inhibitors. recombinant Fam108B, FP-Rh probe fluorescence polarization. inhibition, % at 9.51 µM. 300,000 compounds, 0.33% hits;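 active = inhibition above the screen mean inhibition plus 3 SD, computed separately per campaign, cut at about 18% in these data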;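 also: inhibitors lower polarization as less probe binds the enzyme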
pPAFAH FP inh – inhibitors of human plasma PAF acetylhydrolase (pPAFAH). inhibition, % at 3.39 µM. 330,000 compounds, 1.5% hits. Q13093. recombinant pPAFAH, FP-rhodamine probe fluorescence polarization. AID 463082;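 active = inhibition above the mean inhibition across the screen plus 3 SD, cut at about 25% in these data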;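 also: inhibitors block binding of the rhodamine activity-based probe so polarization drops; 0% = enzyme with DMSO and 100% = wells lacking pPAFAH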
PAD4 inh – blocks human protein arginine deiminase 4; Q9UM07; recombinant PAD4, RCA probe fluorescence polarization; inhibition, % at 6.36 µM; 330,000 compounds, 0.41% hits; AID 485272;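 active = percent inhibition above a cutoff equal to the mean of all tested compounds plus 3 SD, cut at about 15% in these data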;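 also: 0% = PAD4 with RCA probe and DMSO and 100% = probe without PAD4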
GSTO1 inh – GSTO1 inhibition, counter-screen for RBBP9 inhibitors. P78417. recombinant GSTO1, activity-based probe fluorescence polarization. inhibition, % at 5.96 µM. 300,000 compounds, 1.1% hits;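 active = inhibition above the campaign mean inhibition plus 3 SD, cut at about 35% in these data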;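 also: 0% = GSTO1-1 with DMSO and 100% = wells lacking GSTO1-1 enzyme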
Target sequence (P78417 whole entry, looked up): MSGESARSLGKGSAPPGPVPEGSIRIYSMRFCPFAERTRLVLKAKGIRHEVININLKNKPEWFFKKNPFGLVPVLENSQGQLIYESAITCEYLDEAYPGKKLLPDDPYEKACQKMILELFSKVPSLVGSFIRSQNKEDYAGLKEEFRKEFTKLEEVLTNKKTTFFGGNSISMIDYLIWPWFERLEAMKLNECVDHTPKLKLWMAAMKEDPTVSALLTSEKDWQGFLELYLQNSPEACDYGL
GSTO1 confirm – GSTO1 (human) inhibition, confirmation. shares compounds with GSTO1 inh. inhibition, % at 5.96 µM. AID 2176. recombinant GSTO1, probe fluorescence polarization. 2,400 compounds, 54% hits;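 active = inhibition above the primary screen's cutoff, its mean inhibition plus 3 SD, cut at about 35% in these data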;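 also: loss of polarization as inhibitors block binding of rhodamine sulfonate ester activity probe; 0% = GSTO1 with DMSO and 100% = wells lacking GSTO1 enzyme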
pPAFAH confirm – pPAFAH (human) inhibition, confirmed | shares compounds with pPAFAH FP inh | recombinant pPAFAH, FP-Rh probe fluorescence polarization | inhibition, % at 3.39 µM | 2,300 compounds, 72% hits | AID 463230;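 active = mean inhibition of the triplicate above the hit cutoff set for the earlier primary screen, cut at about 25% in these data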;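 also: 0% = enzyme with DMSO and 100% = wells lacking pPAFAH enzyme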
PAD4 confirm – confirmation of human PAD4 inhibitors; shares compounds with PAD4 inh; recombinant PAD4, RCA probe fluorescence polarization; inhibition, % at 6.36 µM; 1,200 compounds, 28% hits;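 active = mean inhibition across replicates above the hit cutoff set by the earlier primary screen, cut at about 15% in these data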;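 also: inhibitors block active-site labeling by the probe so polarization falls; 0% = PAD4 with probe and DMSO and 100% = probe without PAD4 enzyme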
An asterisk follows results filed as active; ! = not active in a repeat. Rows were chosen to be rich in hits. Some 2.3% of all compounds tested hit in one or more screens of this group.

What do the screens show for `Cc1ccc(S(=O)(=O)N(C)c2ccccc2C(=O)Nc2c(F)cccc2F)cc1`?
PME-1 inh: -1; Fam108B counter: -3; pPAFAH FP inh: 1; PAD4 inh: 0; GSTO1 inh: 6

Results for Cc1nn(-c2ccccc2)c2[nH]c(=O)c(CNc3ccc(N4CCOCC4)cc3)cc12 ?
PME-1 inh: 2; Fam108B counter: 3; pPAFAH FP inh: 9; PAD4 inh: 20*; GSTO1 inh: 39*; GSTO1 confirm: 0; PAD4 confirm: 3

How did O=C(NC1(O)C(=O)c2ccccc2C1=O)c1ccc(C(F)(F)F)cc1 do in these assays?
PME-1 inh: 8; Fam108B counter: 7; pPAFAH FP inh: 0; PAD4 inh: 40*; GSTO1 inh: 84*; GSTO1 confirm: 77*; PAD4 confirm: 40*

What do the screens show for `O=C(CN(c1ccc(F)cc1)S(=O)(=O)c1ccccc1)NCCSC1CCCCC1`?
PME-1 inh: -6; Fam108B counter: 3; pPAFAH FP inh: 5; PAD4 inh: 0; GSTO1 inh: 3

How did COCCN(C(=O)COC(=O)c1cc2c(s1)CCC2)c1c(N)n(Cc2ccccc2)c(=O)[nH]c1=O do in these assays?
PME-1 inh: -12; Fam108B counter: 14; pPAFAH FP inh: 56*; PAD4 inh: 5; GSTO1 inh: 52*; GSTO1 confirm: 36*; pPAFAH confirm: 34*

What do the screens show for `COc1cccc(CN2CC(C(=O)NCCc3ccc(C)s3)CCC2=O)c1` (stereo unspecified)?
PME-1 inh: 7; Fam108B counter: 4; pPAFAH FP inh: 1; PAD4 inh: 2; GSTO1 inh: 1

What do the screens show for `O=C(CCCN1C(=O)NC2(CCCC2)C1=O)Nc1ccc(F)cc1`?
PME-1 inh: 2; pPAFAH FP inh: 0; PAD4 inh: -2

What do the screens show for `CCOP(=O)(OCC)c1nc(-c2cccc3ccccc23)oc1NCCc1ccc(OC)cc1`?
PME-1 inh: -2; Fam108B counter: 1; pPAFAH FP inh: 38*; PAD4 inh: -3; GSTO1 inh: 2; pPAFAH confirm: 44*

Results for COc1ccc2c3c(cccc13)N(C)N=C2C ?
PME-1 inh: 7; Fam108B counter: 3; pPAFAH FP inh: 23; PAD4 inh: 10; GSTO1 inh: 70*; GSTO1 confirm: 64*

What do the screens show for `CCC(=Nc1ccc(N)cc1)C1=C(O)C(C(=O)OC)C(C)(C)CC1=O` (stereo unspecified)?
PME-1 inh: 26*; Fam108B counter: 14; pPAFAH FP inh: 58*; PAD4 inh: 73*; GSTO1 inh: 85*; GSTO1 confirm: 6; pPAFAH confirm: 1; PAD4 confirm: 7

How did O=C(COC(=O)c1ccc([N+](=O)[O-])s1)Nc1ccccc1 do in these assays?
PME-1 inh: -6; Fam108B counter: 10; pPAFAH FP inh: 15; PAD4 inh: 33*; GSTO1 inh: 65*; GSTO1 confirm: 13; PAD4 confirm: 4

What do the screens show for `O=C1[C@@H]2Cc3c([nH]c4ccccc34)C(c3ccc([N+](=O)[O-])cc3)N2C(=O)CN1C1CC1` (stereo partly specified)?
PME-1 inh: 5; Fam108B counter: 0; pPAFAH FP inh: 16; PAD4 inh: -5; GSTO1 inh: 6

Results for CCc1ccc(C(=O)COC(=O)C2=NN(c3ccccc3)C(=O)CC2)cc1 ?
pPAFAH FP inh: 21; PAD4 inh: 4

Results for COc1ccc(S(=O)(=O)N(C)C)cc1NC(=O)CCNC(=O)c1ccco1 ?
PME-1 inh: 1; Fam108B counter: -2; pPAFAH FP inh: 4; PAD4 inh: 2; GSTO1 inh: 4

How did O=[N+]([O-])c1cc(Cc2ccccc2)cc(C=Nc2ccc(N3CCOCC3)cc2)c1O do in these assays?
PME-1 inh: 1; Fam108B counter: 2; pPAFAH FP inh: 34*; PAD4 inh: 24*; GSTO1 inh: 69*; GSTO1 confirm: 5; PAD4 confirm: -5

How did CC1(C)C=C2C(=NN(c3ccccc3)C(N)=C2C#N)CO1 do in these assays?
PME-1 inh: 13; Fam108B counter: 7; pPAFAH FP inh: 8; PAD4 inh: 22*; GSTO1 inh: 74*; GSTO1 confirm: 88*; PAD4 confirm: 56*

How did CCC(NC(=O)Nc1ccc(O)cc1)(C(F)(F)F)C(F)(F)F do in these assays?
PME-1 inh: 3; Fam108B counter: 1; pPAFAH FP inh: 15; PAD4 inh: 46*; GSTO1 inh: 57*; GSTO1 confirm: 4; PAD4 confirm: 13

How did CCCCC(=Nc1ccc(N)cc1)C1=C(O)C(C(=O)OC)C(C)(C)CC1=O (stereo unspecified) do in these assays?
PME-1 inh: 41*; Fam108B counter: 13; pPAFAH FP inh: 38*; PAD4 inh: 75*; GSTO1 inh: 86*; GSTO1 confirm: 3; pPAFAH confirm: 8; PAD4 confirm: 2

Results for COc1ccccc1NC(=O)COC(=O)c1ccc(S(=O)(=O)NCc2ccco2)cc1 ?
PME-1 inh: 4; Fam108B counter: -3; pPAFAH FP inh: 22; PAD4 inh: -2; GSTO1 inh: -3

Results for O=C(CSc1nnc(-c2ccco2)c(-c2ccco2)n1)c1ccccc1 ?
PME-1 inh: 9; Fam108B counter: 4; pPAFAH FP inh: 54*; PAD4 inh: -3; GSTO1 inh: 44*; GSTO1 confirm: 18; pPAFAH confirm: 16

How did O=C1/C(=C\c2cccc(O)c2)SC(=S)N1Cc1ccccc1 do in these assays?
PME-1 inh: -10; Fam108B counter: -12; pPAFAH FP inh: -2; PAD4 inh: -9; GSTO1 inh: 1

What do the screens show for `O=C(CSc1nc2ccccc2s1)NCc1cc([N+](=O)[O-])ccc1O`?
PME-1 inh: 9; Fam108B counter: 3; pPAFAH FP inh: 11; PAD4 inh: 4; GSTO1 inh: 0

What do the screens show for `CC(=O)c1ccccc1OCc1ccc(S(=O)(=O)Cc2ccccc2)cc1`?
PME-1 inh: 1; Fam108B counter: 2; pPAFAH FP inh: 14; PAD4 inh: -2; GSTO1 inh: 10

Results for CCC(=O)OC1(C)C(=O)C=C2C=C(c3ccsc3)OC=C2C1=O (stereo unspecified) ?
PME-1 inh: 3; Fam108B counter: 6; pPAFAH FP inh: 48*; PAD4 inh: -14; GSTO1 inh: 40*; GSTO1 confirm: 26; pPAFAH confirm: 34*

Results for O=C(Cc1cc(=O)[nH][nH]1)N/N=C/c1c(Cl)cccc1Cl ?
PME-1 inh: -1; Fam108B counter: -4; pPAFAH FP inh: 7; PAD4 inh: 20*!; GSTO1 inh: 52*; GSTO1 confirm: 1; PAD4 confirm: -5

What do the screens show for `c1cc2c3c(cccc3c1)NC1(CCCCC1)N2`?
PME-1 inh: -3; Fam108B counter: 3; pPAFAH FP inh: 6; PAD4 inh: -13; GSTO1 inh: 16
